Compound activity deposited in PubChem by several laboratories.
Rows were chosen to be rich in hits. Some 3.1% of all compounds tested hit in one or more screens of this group.
HSF-1 act – HSF-1 activators, primary screen, NIH3T3-HGL cells, MG132 stress, luminescence, single point; activation, % at 9 µM; NIH3T3-HGL HSF-1 luciferase reporter, 8 h; 100% = twice DMSO control signal; 300,000 tested, 1.7% active; AID 504408, 2011;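 active means mean replicate activation of at least 50% with a set share of replicates each reaching 50%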;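 further: 0% = median of the neutral control wells and 100% = twice that signal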
ARNT-TACC3 inh – disruptors of ARNT/TACC3 protein interaction, primary screen, biochemical, AlphaScreen, single concentration; Transforming acidic coiled-coil-containing protein 3 (Homo sapiens), Q9Y6A5; AlphaScreen His-ARNT PAS-B/GST-TACC3 binding, luminescence; TACC3 fragment carries E629A point mutation; inhibition, % at 9.99 µM; 390,000 tested, 0.66% active; AID 623870, 2012;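 active means mean inhibition of replicates at least 50% and at least half of replicates each reaching 50%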;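 further: 0% = complete ARNT plus TACC3 wells and 100% = ARNT alone without TACC3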
HSP90 refold inh – HSP90 inhibitors, primary screen, cell lysate, luminescence. Rabbit reticulocyte lysate, luciferase refolding luminescence, 3 h. inhibition, % at 5.6 µM. 290,000 tested, 0.91% active. AID 1789, 2009;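 active means inhibition above the screen-wide mean plus 3 SD, computed separately per campaign, cut at about 16% in these data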;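 further: 0% = DMSO wells and 100% = 60 µM geldanamycin wells; inhibitors lower the luminescence because luciferase stays unfolded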
HSF1 inhib – HSF1 inhibitors in luciferase reporter cells, primary screen, cell-based, NIH3T3, luminescence | 300,000 tested, 0.77% active | NIH3T3-HGL HSE-luciferase, MG132-induced, luminescence 8 h; stronger effect = lower value | AID 2098, 2009 | activity change, negative = inhibition, % at 7.5 µM (by protocol);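 active means more than half of replicate wells show activity change below -50%, luminescence cut by over half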;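 further: luciferase reports HSF-1 transcriptional activity via heat shock element; 0% = median of DMSO wells and -100% = zero luminescence signal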
HIF activator – HIF pathway transcriptional activators, primary screen, cell-based, U2OS HRE-luciferase, luminescence; 300,000 tested, 0.32% active; U2OS HRE-luciferase reporter; normalized: DMSO 0%, desferrioxamine 100%; activation, % at 7.5 µM (by protocol); AID 1910, 2009;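 active means mean activation of at least 10% of the iron chelator positive control signal, with at least half of replicates also reaching 10%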
Numbers without * were called inactive; . = not tested or not shown; + = active, no number.

SMILES	HSF-1 act	ARNT-TACC3 inh	HSP90 refold inh	HSF1 inhib	HIF activator
Cn1c(/C=N/Nc2nc3ccccc3[nH]2)nc2ccccc21	20.6	.	8.6	9.7	7.8
C[C@H]1CCCCO[C@@H](CN(C)S(=O)(=O)c2ccc(F)cc2)[C@@H](C)CN([C@@H](C)CO)C(=O)c2cc(NC(=O)Nc3ccccc3)ccc2O1	.	-11.7	.	.	.
O=C(NCc1cccc(F)c1)[C@@H]1[C@@H](CO)[C@@H]2Cn3c(cccc3=O)[C@H]1N2C(=O)c1cnccn1	.	+	.	.	.
Cc1noc(C)c1NC(=O)Nc1ccc2c(c1)C(=O)N([C@H](C)CO)C[C@@H](C)[C@H](CN(C)Cc1ccc(Cl)c(Cl)c1)O2	.	1.3	.	.	.
Nc1ccc2nc(SCc3ccc([N+](=O)[O-])cc3)sc2c1	98.4*	4.2	-2.1	57.1	2.4
CO[C@H]1CN(C)C(=O)c2ccc(NC(=O)c3ccccc3)cc2OC[C@H](C)N(CC2CC2)C[C@H]1C	.	-4.4	.	.	.
Cc1ccc2[nH]c3c(c2c1)CN(C(=O)CN1CCCCC1)CC3	-2.6	.	-2.0	-3.0	-0.1
COC(=O)c1c(NC(=O)c2ccc(C)o2)sc2c1CCCCC2	60.2*	1.8	-0.4	28.8	5.1
CCC(=O)Nc1cccc(-c2cn3ccccc3n2)c1	-2.1	3.3	-1.1	0.5	2.6
COc1ccc(C(=O)CC(=O)C(=O)NCCc2cccc(C)c2)cc1	69.9*	-0.3	-4.9	39.1	0.6
Cc1cccc(CS(=O)(=O)c2nnc([C@H](Cc3ccccc3)NC(=O)OC(C)(C)C)o2)c1	-69.2	-2.5	9.9	-67.5*	-0.8
C[C@H]1CCCCO[C@H](CN(C)C(=O)c2ccncc2)[C@@H](C)CN([C@@H](C)CO)C(=O)c2cc(NS(C)(=O)=O)ccc2O1	.	-7.1	.	.	.
COc1ccc(CCNC(=O)C(=O)NCC2OCCN2S(=O)(=O)c2cc(F)ccc2F)cc1OC (stereo not given)	41.8	0.1	-0.3	6.2	-0.2
O=C(C[C@H]1C=C[C@@H](NC(=O)CN2CCOCC2)[C@@H](CO)O1)NCc1cccc(F)c1	.	-13.6	.	.	.
CC(C)NC1=C(Cl)C(=O)c2ccccc2C1=O	70.4*	-4.1	10.1	51.1	0.2
COc1ccc(NC(=O)N2CCCCN3[C@H](C2)[C@@H](c2ccc(C#Cc4ccccc4)cc2)[C@@H]3CO)cc1	.	20.4	.	.	.
Oc1c(CN2CCN(c3ccccn3)CC2)cc(Cl)c2cccnc12	-20.0	59.6*	1.4	-5.6	6.7
C[C@@H]1CN([C@@H](C)CO)C(=O)c2cc(NC(=O)CCN3CCOCC3)ccc2O[C@@H]1CN(C)Cc1ccccc1	.	3.2	.	.	.
Brc1ccc(CSc2nnc3ccccn23)cc1	57.9*	-10.9	-0.5	13.0	2.3
Cc1nc(/C(N)=N/OC(=O)Cc2ccccc2)no1	56.9*	-13.9	-0.5	18.6	0.4
Clc1ccc(SCc2cn3ccccc3n2)cc1	78.0*	-3.6	0.9	56.5	1.3
COc1cccc(CNCc2cccc(OC)c2O)c1O	.	-20.3	.	.	.
COc1cc(-c2nc3cnccn3c2Nc2ccc(C)cc2)ccc1O	-9.3	-6.5	-1.1	-10.5	0.5
CCS(=O)(=O)C(=C1NCCO1)S(=O)(=O)CC	51.7*	-10.6	-2.4	10.1	-0.6
CCCNC(=O)NC1C(NC(=O)NCCC)N(C)C(=O)N1C (stereo not given)	-67.5	-2.9	-0.3	-57.0*	-0.4
CCSc1nnc(NC(=O)c2cccnc2Cl)s1	55.1*	-0.8	1.1	18.2	1.0
Cc1cc(C(=O)CCl)c(C)n1CCc1ccc(Cl)cc1	61.3*	-12.4	-0.8	41.2	0.4
COC(=O)c1ccc(-c2nc3cc(Cl)c(N)cc3s2)cc1	-65.0	-3.3	8.8	-56.7*	-0.6
